# Results as given in PubChem BioAssay AID2289 (National Center for Advancing Translational Sciences (NCATS), 2010).
# The whole screen tested about 340,000 compounds, of which about 3,300 (0.97%) were called active. Roughly 9% stayed inconclusive and do not appear here. Calls come from the whole dose curve; as a rule, active = well fitted inhibition curve with a large enough effect; inconclusive = small, poorly fitted or top-dose-only effect, or effect the other way; inactive = flat fitted curve, though single readings scatter. Some of the results follow.
# Assay: qHTS Assay for Modulators of miRNAs and/or Inhibitors of miR-21; note: nearly all actives have a fitted effect of over 55% in size
# Settings: HeLa miR-21-FLuc reporter, luciferase luminescence, 48 h; actives lower the signal
# How it was run: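 HeLa cells stably expressing CMV-driven firefly luciferase with a downstream miR-21 binding sequence, endogenously expressing miR-21, were treated with titrations (up to about 40uM final) for 48 hours at 37 degree Celsius. Luciferase luminescence was read after lysis.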
# Potency is the fitted concentration of half-maximal effect.
row,Structure (SMILES),Potency
1,O=C(NCc1ccccc1)c1cccc(COc2ccc3c(c2)CCC3)c1,0.585 µM (active)
2,Cc1cccc2nc(=S)n(C(=O)c3ccco3)n12,0.521 µM (active)
3,COc1ccc(/C=N/n2c(N)nc3ccccc32)cc1OC,16.5 µM (active)
4,COc1nc(-c2ccccc2)nnc1-c1ccccc1,1.17 µM (active)
5,CCc1cc2c(=O)n(-c3ccccc3)cnc2s1,13.1 µM (active)
6,Cc1ccc2nc(NC(=S)NC(=O)c3ccco3)sc2c1,0.736 µM (active)
7,CC(=O)Nc1cccc(C(=O)N/N=C/c2ccccc2F)c1,2.07 µM (active)
8,Cc1cccc(-n2cnc3cc(C(=O)N4CCCCC4)ccc32)c1,9.27 µM (active)
9,O=C(N/N=C1/CC2C=CCC12)c1cccs1 (stereo not given),11.7 µM (active)
10,CC(Cc1ccccc1)NC(=O)c1cc2ccccc2o1 (stereo not given),6.56 µM (active)
11,O=[N+]([O-])c1cc(/C=N\O)ccc1Oc1ccc(F)cc1,16.5 µM (active)
12,O=c1[nH]c(/C=C/c2ccc(Br)cc2)nc2ccccc12,0.369 µM (active)
13,Cn1c(=O)n(C)c2cc(NS(=O)(=O)c3ccc(F)cc3)c(NCc3ccccc3)cc21,9.27 µM (active)
14,O=C(COc1ccccc1F)Nc1ccc2c(c1)OCCO2,1.17 µM (active)
15,CCCCCCOC(=O)c1ccc(OC(=O)c2cccnc2)cc1,6.56 µM (active)
16,O=C(Nc1ccccc1F)c1ccc2ncsc2c1,9.27 µM (active)
17,COc1cc(SC)ccc1C(=O)Nc1ccc(C)cc1C,1.85 µM (active)
18,Cc1c(-c2nsc(NC(=O)c3cccs3)n2)nnn1-c1ccc(Cl)cc1,2.07 µM (active)
19,COc1ccc(N=c2sc3ccccc3n2C)cc1,3.29 µM (active)
20,COc1ccc(-c2nnc(SCC(=O)c3ccc[nH]3)n2-c2ccccc2)cc1,13.1 µM (active)
21,COC(=O)c1ccc(COc2ccc3c(c2)CCC3)o1,5.21 µM (active)
22,CCc1ccc(C(=O)CCC2CCCCC2=O)cc1 (stereo not given),16.5 µM (active)
23,C/C(=N\NC(=O)c1nn(C)c(C)c1Br)c1cccc(NC(=O)c2ccoc2C)c1,3.69 µM (active)
24,O=C(O)c1ccc(-c2nc(-c3ccccc3)cs2)cc1,2.61 µM (active)

row,Structure (SMILES),Potency
1,O=C(O)c1cccc(N/N=C/c2cccs2)c1,0.0826 µM (active)
2,O=C(O)c1ccc(N/N=C2/CCCc3ccccc32)cc1,6.56 µM (active)
3,COc1ccc(OCC(=O)Nc2ccc(-c3nc4cc(Cl)ccc4o3)cc2)cc1,2.93 µM (active)
4,O=C(Cc1ccccc1[N+](=O)[O-])NCc1ccc2c(c1)OCO2,10.4 µM (active)
5,CC(C)OC(=O)CSc1nc(N)c(C#N)cc1C#N,5.85 µM (active)
6,CCn1cnc2sc(C(=O)Nc3ccc4c(c3)OCO4)c(C)c2c1=O,3.16 µM (active)
7,COCCNc1oc(-c2ccc(Cl)cc2)nc1C#N,9.27 µM (active)
8,CN1CCN(c2ccc(NC(=O)c3sc4ccccc4c3Cl)cc2)CC1,1.17 µM (active)
9,Cc1occc1C(=O)NN=C1C2CC3CC(C2)CC1C3,1.31 µM (active)
10,CCOC(=O)c1ccc(-c2ccc3c(c2)CCC3)nc1C,1.85 µM (active)
11,CCn1c2ccccc2c2nc3cc(C(=O)O)ccc3nc21,9.27 µM (active)
12,Nc1ccc(-c2nnc(-c3ccc(N)cc3)o2)cc1,3.29 µM (active)
13,Cc1ccc(NC(=O)c2ccc(=O)[nH]n2)cc1C,6.56 µM (active)
14,CCc1ccc(C2=NN(C(C)=O)C(c3ccco3)C2)cc1 (stereo not given),2.33 µM (active)
15,Cc1cc(C(=O)Nc2ccccc2)oc(=O)c1,6.56 µM (active)
16,CCc1ccc(OCc2ccc(C(=O)OC)o2)cc1,5.21 µM (active)
17,O=C(c1ccco1)N1CCc2ccccc21,5.85 µM (active)
18,Nc1nc(CSC(=S)N2CCOCC2)nc(Nc2ccccc2)n1,3.69 µM (active)
19,Cn1c(SCc2c(F)cccc2Cl)nnc1-c1cccs1,6.56 µM (active)
20,COc1ccc(OC)c(/C=N/N(C)c2ccccc2)c1,6.56 µM (active)
21,Nc1c(C(=O)N/N=C/c2cccnc2)cnn1-c1ccccc1,16.5 µM (active)
22,O=C(COc1ccccc1[N+](=O)[O-])Nc1cccnc1,8.26 µM (active)
23,CCn1c(COc2ccccc2C)nc2ccccc21,9.27 µM (active)
24,Cc1ccc(C(=O)CCC2CCCCC2=O)cc1 (stereo not given),14.7 µM (active)

row,Structure (SMILES),Potency
1,CN1CCN(c2ccc(NC(=O)c3cc4ccccc4o3)cc2)CC1,0.927 µM (active)
2,CC(C)(CO)NC(=O)c1ccc2c(c1)C(=O)c1ccccc1-2,5.21 µM (active)
3,CCC1CCCCN1CCCNC(=O)c1ccc2nc(N3CCC(C)CC3)sc2c1 (stereo not given),0.0656 µM (active)
4,CC(=O)c1sc(NC(=O)c2ccc(C(C)(C)C)cc2)nc1C,0.826 µM (active)
5,Cc1ccc(OCC(=O)O/N=C(\N)c2ccncc2)c(C)c1,4.14 µM (active)
6,NC(=O)c1sc2nc(-c3ccco3)ccc2c1N,14.7 µM (active)
7,N#Cc1c(N2CCOCC2)nsc1-c1ccc(C(F)(F)F)cc1,5.85 µM (active)
8,Cc1cc(OCc2cc(C(=O)N3CCCCCC3)no2)cc(C)c1Cl,5.85 µM (active)
9,O=C(O)c1cccc(N/N=C/c2cccc3ccccc23)c1,0.0826 µM (active)
10,Cc1cc2nc(N)sc2cc1[N+](=O)[O-],14.7 µM (active)
11,Cc1nn(-c2ccccc2)c(Cl)c1/C=N/NC(=O)c1ccco1,3.29 µM (active)
12,O=C(/C=C/c1ccccc1[N+](=O)[O-])Nc1cccnc1,7.36 µM (active)
13,Cc1cccc(CCNC(=O)c2ccc3c(c2)nc2n3CCOC2)c1,3.29 µM (active)
14,CSc1ccccc1C(=O)Nc1ccc2c(c1)CCC2,7.36 µM (active)
15,Cc1ccc(-c2nc3ccccn3c2Nc2ccc3c(c2)OCCO3)s1,1.85 µM (active)
16,Oc1cccc(-c2nc3ccc4ccccc4c3c3c2CCC3)c1,5.21 µM (active)
17,C#CC(C)(C)NC(=O)c1ccc(-c2ccccc2F)cc1,5.85 µM (active)
18,CNc1oc(/C=C/c2cccc(OC)c2)nc1C#N,2.93 µM (active)
19,COc1cc2c(cc1OC)CN(c1ccc(F)cc1[N+](=O)[O-])CC2,13.1 µM (active)
20,Cc1c(Cl)cccc1NC(=O)c1noc2c1CCCC2,7.36 µM (active)
21,CCC(=O)Nc1cc(C(=O)OCC(=O)c2ccccc2Cl)ccc1C,10.4 µM (active)
22,CCOc1ccc(-c2cn(-c3ccc(OC)cc3)c(SC)n2)cc1,2.93 µM (active)
